# Results as given in PubChem BioAssay (NCI).
# The panel holds about 83,000 compounds, 20% with a hit somewhere; the sample as a whole holds those more often.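 Interpretation: 100, growth as untreated; towards 0, rising growth inhibition; 0, no net growth; 0 to -100, cell death. Compounds scoring below 10 were considered active.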 A number with no mark means an inactive call. Calls of active or inactive are those of the source.
# What was measured:
# Test in all cases: NCI-60 one-dose screen, 48 h (100 = growth as untreated, 0 = no growth, -100 = all killed)
# HCT-15 colon = conditions: 10 µM unless noted
# HT29 colon = conditions: 10 µM unless noted
# SNB-75 CNS = conditions: 10 µM unless noted
# SNB-19 CNS = conditions: 10 µM unless noted
# U251 CNS = conditions: 10 µM unless noted
# PC-3 prostate = conditions: 10 µM unless noted
# SK-MEL-5 melanoma = conditions: 10 µM unless noted
# UACC-62 melanoma = conditions: 10 µM unless noted
# LOX IMVI melanoma = conditions: 10 µM
# SK-MEL-28 melanoma = conditions: 10 µM unless noted
Structure (SMILES),growth (HCT-15 colon),growth (HT29 colon),growth (SNB-75 CNS),growth (SNB-19 CNS),growth (U251 CNS),growth (PC-3 prostate),growth (SK-MEL-5 melanoma),growth (UACC-62 melanoma),growth (LOX IMVI melanoma),growth (SK-MEL-28 melanoma)
CC(=O)c1c(N)c(C#N)cn1-c1ccc(Cl)cc1Cl,99.5%,106%,90.5%,102%,98%,90.8%,98.8%,80.8%,99.2%,106%
COc1ccc2[nH]cc(-c3cc(N)n4nc(-c5cn(C)c6ccccc56)cc4n3)c2c1,-83.4% (active),-73.7% (active),-52.4% (active),-48.4% (active),-85.3% (active),-67.6% (active),-96.3% (active),-76.5% (active),-67.9% (active),-92.9% (active)
COc1ccc(NC(=O)Nc2ccc(OCc3ccc(F)cc3)cc2)cc1,91.1%,92.3%,63.6%,46.9%,34.8%,79.7%,76.6%,82.6%,26.6%,75.5%
COc1c(F)ccc(C(=O)Nc2ccc3nc(NC(=O)C4CCCN(S(=O)(=O)C5CC5)C4)sc3c2)c1F (stereo not given),34%,44.1%,56.3%,63.5%,47.6%,39.1%,-43.8% (active),44.7%,24.5%,56.2%
Cn1cc(-c2nc(N)nnc2-c2c[nH]c3ccc(Br)cc23)c2cc(Br)cnc21,3.67% (active),-31.5% (active),-0.672% (active),33.9%,8.22% (active),3.39% (active),-63.5% (active),8.26% (active),17.3%,27.1%
Cc1nc(Nc2ccccn2)sc1C(=O)CC(SCC(=O)Nc1ccc(Cl)cc1)c1ccccc1F (stereo not given),2.33% (active),-28.4% (active),16.5%,11%,-21.1% (active),43.2%,4.3% (active),-10.6% (active),-22.5% (active),24.1%
CC(=O)OCC1OC(OC2C(COC(C)=O)OC(n3cc(COc4ccc5ccc(=O)oc5c4)nn3)C(OC(C)=O)C2OC(C)=O)C(OC(C)=O)C(OC(C)=O)C1OC(C)=O (stereo not given),102%,114%,69.2%,100%,106%,98.8%,99.2%,94.2%,104%,109%
CC1CN(c2oc(-c3ccc([N+](=O)[O-])cc3)nc2C#N)CC(C)O1 (stereo not given),97.1%,112%,98.8%,92.2%,104%,96.7%,104%,84%,95.6%,105%
O=C(NN1C(=O)/C(=C/C=C/c2ccc([N+](=O)[O-])o2)SC1=S)c1cccc(O)c1,-65.1% (active),-67.2% (active),-71.3% (active),-96.5% (active),-96.2% (active),-40.2% (active),-100% (active),-97.4% (active),-93.5% (active),-100% (active)
C#CCOc1ccc(/C=N/Nc2nc(-c3ccc(Cl)cc3)cs2)cc1OC,45.7%,69.3%,80.1%,74.6%,64.6%,29.9%,6.66% (active),54.7%,58.6%,79.5%
COc1cc(/C=C2\C(=N)N=C(SCc3nc4ccccc4[nH]3)NC2=O)ccc1O,96.3%,110%,102%,104%,105%,94.2%,98.5%,89%,88%,110%
C#CCOc1cc(N(CC)CC)ccc1C(C(=O)NC(C)(C)C)N(C(=O)C1CCc2cc(F)ccc2O1)c1ccccc1F (stereo not given),29.8%,45.3%,39.7%,35.1%,17.5%,13.5%,17.3%,30.9%,-61.6% (active),63.9%
Cc1cccc(-c2nc(Nc3cccc(S(N)(=O)=O)c3)c3ccccc3n2)c1,9.69% (active),38.4%,80.3%,51.4%,36.3%,39.8%,56.5%,49.9%,7.14% (active),57.7%
CCOC(=O)C1=C(N)N(c2ccccc2)C2=C(C(=O)CC(C)(C)C2)C1c1ccc(N2CCOCC2)cc1 (stereo not given),97.8%,112%,91.4%,92.9%,98.7%,94.6%,98.7%,83%,93.2%,107%
COC(=O)/C=C/c1cccc2c1C(=O)NC(C)(c1cc3ccccc3oc1=O)N2 (stereo not given),36.3%,69.8%,41.6%,81.5%,57.9%,58.9%,78.5%,42.8%,38.9%,75.4%
CCOC(=O)C1=C(N)N(c2ccccc2)C2=C(C(=O)CC(C)(C)C2)C1c1ccc([N+](=O)[O-])cc1 (stereo not given),86.4%,99.4%,104%,94%,101%,68%,96.5%,66.6%,85.5%,105%
O=C(NN1C(=O)/C(=C/C=C/c2ccc([N+](=O)[O-])o2)SC1=S)c1ccc(Cl)cc1,-75.6% (active),-76.4% (active),-93.4% (active),-100% (active),-97.4% (active),-34.7% (active),-100% (active),-100% (active),-97.3% (active),-99.7% (active)
C#CCOc1ccc(/C=N/Nc2nc(-c3cc4cc(OC)ccc4oc3=O)cs2)cc1OC,60.5%,29.2%,102%,75.3%,38.5%,20.8%,39.2%,54.4%,22.8%,18.9%
O=C(c1ccccc1)c1ccc2nc(-c3cccc(Cl)c3)[nH]c2c1,108%,110%,99.2%,103%,96.5%,99.6%,99.5%,98%,95.4%,104%
COc1ccc(C(=O)/C=C/c2ccc(OC)c(OCc3ccccc3)c2)cc1OC,1.81% (active),5.47% (active),39.7%,17.3%,7.69% (active),25.1%,31.9%,14.8%,-26% (active),39.8%
COc1cc2nc(SCc3ccccc3)n(-c3ccc(Cl)cc3)c(=O)c2cc1OC,33.6%,45.4%,-49.5% (active),-30% (active),-73.1% (active),1.2% (active),82.9%,29.3%,-100% (active),21.6%
CN(C)c1nc(NCCNS(=O)(=O)c2ccc(C3=Nc4c(N)nc(N)nc4NC(c4ccc(C(F)(F)F)cc4)C3)cc2)nc(Nc2ccc(F)cc2)n1 (stereo not given),18.7%,-69.6% (active),31.7%,22.9%,0.0667% (active),17.8%,-77.1% (active),-51% (active),-78.2% (active),14%
C#CCOc1cc(N(CC)CC)ccc1C(C(=O)NC(C)(C)C)N(C(=O)C1CCc2cc(F)ccc2O1)c1ccc(F)cc1 (stereo not given),44.6%,61%,60.5%,41.6%,37.9%,17.6%,33.9%,35.5%,42.3%,66.7%
COC1=C[C@]23CCC(=O)N2CCc2cc4c(cc2[C@@H]3[C@@H]1OC(=O)[C@H](C)O)OCO4,-1.4% (active),1.93% (active),-10.6% (active),-1.61% (active),-3.63% (active),14.8%,-2.42% (active),31.5%,-57.2% (active),15.1%
